# Data from PubChem BioAssay (NCI).
# The panel holds about 83,000 compounds, 20% with a hit somewhere; the sample as a whole holds those more often.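 Cell lines were cultured in 96-well plates, exposed to a single compound concentration, and assessed for percent growth 48 hours later.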 Values without a mark were called inactive. The source made the active and inactive calls. How the source made its calls: active means growth percent below 10; inactive means the rest.
# Key:
# Experiment in all cases: NCI-60 one-dose screen, 48 h (100 = growth as untreated, 0 = no growth, -100 = all killed)
# Conditions in all cases: 10 µM unless noted
# [1] = test system: T-47D breast
# [2] = test system: BT-549 breast
# [3] = test system: MDA-MB-435 melanoma
# [4] = test system: SW-620 colon
# [5] = test system: MCF7 breast
# [6] = test system: HCT-116 colon
# [7] = test system: HCC-2998 colon
# [8] = test system: KM12 colon
SMILES,growth [1],growth [2],growth [3],growth [4],growth [5],growth [6],growth [7],growth [8]
O=C(NNc1nc2cc(F)cc(F)c2n2cccc12)c1ccncn1,-1.57% (active),12.2%,26.3%,20.8%,4.99% (active),18.6%,57.5%,21.6%
C#CCOc1ccc(C(Nc2ccc(OC)cc2)c2nnnn2C2CCCCC2)cc1 (stereo not drawn),94.1%,99.6%,101%,98.3%,91.7%,88.7%,101%,102%
Oc1ccc(CSc2nnc(-c3ccc(Oc4ccccc4)cc3)o2)c2cccnc12,7.85% (active),49.8%,29.9%,2.32% (active),16%,1.74% (active),29.4%,9.88% (active)
O=C(c1cccc(F)c1)n1ccc2cc(NC(=S)Nc3cccnc3)ccc21,93.7%,97.6%,99%,93.8%,85.7%,105%,99.7%,97.9%
C(=C(\C1=NCCN1)n1cnc2ccccc21)/c1cccc2ccccc12,82.4%,107%,74%,102%,57.3%,88%,92.9%,42.5%
O=C(/C=C/c1cccc(O)c1)c1ccc(O)cc1,62.6%,86.5%,65.5%,49.2%,37.3%,33.8%,110%,33.4%
C=CCn1c(SCC(=O)Nc2ccc(OC)cc2)nnc1-c1ccc(Cl)cc1,95.5%,106%,90.1%,99.1%,94.9%,91.2%,99.6%,92.4%
CS(=O)(=O)c1ccc(-c2nn(-c3ccccc3)cc2/C=N/NC(=O)c2ccncc2)cc1,90.8%,97.1%,85.4%,102%,93.8%,107%,102%,90.7%
CC(=O)c1ccc(NC(=O)COc2ccc(C3SCC(=O)N3c3ccc(Br)cc3)cc2)cc1 (stereo not drawn),88.7%,95.7%,102%,110%,89.6%,91%,103%,98.2%
COc1ccc(/C=N\NC(=O)c2ccc3nc(-c4ccc(Br)cc4)[nH]c3c2)cc1,55.8%,65.8%,35.5%,23.5%,15.8%,12.5%,59.4%,25.9%
COc1cc(/C=N/n2cnc3oc(-c4ccccc4)cc3c2=N)cc(CN2CCN(C)CC2)c1O,99.4%,120%,98.6%,101%,89.3%,80.6%,108%,87.2%
CC1(C)CC[C@]2(C(=O)O)CC[C@]3(C)C(=CCC4[C@@]5(C)C[C@@H](O)[C@@H]6OC(c7ccccc7O)OC[C@@]6(C)C5CC[C@]43C)C2C1 (stereo partly drawn),57.7%,42.4%,77.5%,37.8%,62.8%,4.38% (active),34.9%,24.5%
CCOC(=O)c1c(Nc2ccccc2)nn2c(-c3ccc(Br)cc3)ccnc12,41.3%,104%,80.3%,78.4%,80.9%,42.5%,87.1%,78.3%
O=C(c1ccc(O)cc1)[C@@H]1[C@@H]2CCCN2[C@@]2(C(=O)N(C(=O)c3ccc(F)cc3)c3ccccc32)[C@H]1c1ccc(F)cc1,89%,98.5%,88.1%,113%,86.3%,91.4%,108%,100%
O=C(COc1cccc2cccnc12)Nc1ccc(C(=O)/C=C/c2ccc(Cl)cc2)cc1,74.8%,87.9%,92.6%,93.6%,17.1%,5.25% (active),102%,86.5%
CCCCCCNC(=O)Oc1ccc(/C(=C(\C)c2ccc(Cl)cc2)c2ccc(OCCN(C)C)cc2)cc1,54.8%,77.4%,85.3%,21.3%,10.8%,18.7%,71.4%,83.1%

SMILES,growth [1],growth [2],growth [3],growth [4],growth [5],growth [6],growth [7],growth [8]
Cc1cc(C(=O)Nc2ccc(SC#N)cc2)c(C)o1,84.1%,75.4%,103%,104%,88.1%,96.1%,107%,89%
O=c1[nH]c(CCl)nc2c1cnn2-c1ccccc1,95.2%,94.1%,104%,102%,79.5%,94.9%,105%,101%
CC(=O)Nc1cccc(-n2cnc3cc(-c4ccc(O)cc4)ccc32)c1,27.7%,49.2%,-17.7% (active),19.4%,31.4%,20.8%,79.6%,20.6%
CCOP(=O)(OCC)OC[C@]12CCC(C)(C)C[C@H]1C1=CC[C@@H]3[C@@]4(C)C/C(=C\c5cccnc5)[C@H](OP(=O)(OCC)OCC)C(C)(C)[C@@H]4CC[C@@]3(C)[C@]1(C)CC2,16.1%,33.4%,31.2%,25.9%,6.1% (active),11.1%,33.1%,23.6%
CSc1nccc(-c2c(-c3ccc(F)c(OCc4ccc(F)cc4)c3)nc3sccn23)n1,65.9%,71.3%,59.7%,48.9%,65%,51.3%,93.4%,80.1%
CCCCCCNC(=O)Oc1ccc(/C(=C(/C)c2ccccc2)c2ccc(OCCN(C)C)cc2)cc1,33.1%,75.3%,53%,27.3%,18%,22.6%,69.3%,66.2%
CNC(=O)c1cc(Oc2ccc3nc(NC(=O)c4cc(C)cc(C)c4)sc3c2)ccn1,80.1%,11.6%,40.6%,92.7%,82%,32.9%,103%,91.3%
O=C1Nc2ccc(Cl)cc2/C1=C/c1ccc(OCc2ccc(F)cc2)cc1,102%,107%,93%,102%,84.6%,88.5%,102%,98.8%
Oc1ccc(CSc2nnc(-c3ccncc3)o2)c2cccnc12,15.8%,23.7%,13.4%,16.4%,4.01% (active),8.9% (active),30.2%,14.2%
CCN1C(=O)N(CC)C2SC(N/N=C/c3ccccc3)=NC21 (stereo not drawn),64.8%,-19.9% (active),-10.2% (active),22.5%,18.6%,14.2%,12.7%,13.3%
CC(c1ccccc1)N1C(=O)/C(=C/c2csc(C#N)n2)SC1=S (stereo not drawn),69.2%,90.5%,94.4%,74.1%,36.6%,67.6%,107%,103%
CS(=O)(=O)c1nccc(-c2c(-c3ccc(F)c(OCc4ccc(F)cc4)c3)nc3sccn23)n1,-18.7% (active),69.8%,97.3%,88.2%,-6.26% (active),90.2%,-63.6% (active),41.5%
CN1CCN(c2ccc(C(=O)Nc3cccc(-c4cn(-c5ccc(S(N)(=O)=O)cc5)nn4)c3)cc2C(F)(F)F)CC1,74.8%,73.5%,77.7%,50.4%,70.8%,71.4%,88.3%,59.1%
O=c1c2ccccc2nc(COc2ccccc2)n1/N=C/C=C/c1ccccc1,94.6%,135%,99.8%,91.5%,83.8%,96.5%,101%,111%
COc1ccc(N2CCN(C(=O)CSc3ccc(-c4nc5cc(C)c(C)cc5[nH]4)cn3)CC2)cc1,21.5%,32.9%,73.1%,85.5%,42.8%,74.3%,94.2%,53.2%
